# Measurements reported in ChEMBL document CHEMBL1201862, “PubChem BioAssay data set” (2004).
# In all, about 320,000 compounds went through this assay and about 740 (0.23%) were called active. Roughly 2% stayed inconclusive and do not appear here. The calls are words filed in the database; no cut-off is given here. Many of the other results were omitted from the sample, so actives are more common in it than they were.
# Tested on: Saccharomyces cerevisiae
# Experiment: qHTS Assay for Small Molecule Inhibitors of Mitochondrial Division or Activators of Mitochondrial Fusion.
# Type: functional
# Conditions: read-out: Potency
row,SMILES,AC50
1,O=C(O)Cc1ccccc1Nc1c(Cl)cccc1Cl [DICLOFENAC SODIUM],20.6 µM (active)
